Data published in the supplement of paper PMC10849652.
Targets with a hit are over-represented here; the source holds about 8,800 in all. About 0.5% of all pairs of compound and target were hits.

These targets were tested with COc1cc2ncnc(Nc3ccc(F)c(Cl)c3)c2cc1OCCCN1CCOCC1 [gefitinib] (assay: log2 fold change, soluble protein after heating vs DMSO (PISA); higher = thermal stabilisation; K562 lysate, 10 uM; active = over 0.2 and 3.5 SD of the protein, either way, in both replicates (recomputed)).
Outline: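 To prepare the extract, K562 pellets were dounce-homogenised in PBS pH 7.4 with 1 mM MgCl2, giving crude material at 1 mg/mL protein. This was treated with 10 μM compound for 30 min, then heated in aliquots for 3 min over 48°C-58°C before pooling and addition of NP-40 to 0.5% at 4°C. Centrifugation at 21,000xg for 90 min left soluble protein in the supernatant, which TMTpro 16plex LC-MS/MS quantified with equalised channel sums. Results are log-two fold changes in thermal stability compared with solvent controls, from duplicates.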

Sequence of UniProt O43427 (O43427 whole entry, looked up): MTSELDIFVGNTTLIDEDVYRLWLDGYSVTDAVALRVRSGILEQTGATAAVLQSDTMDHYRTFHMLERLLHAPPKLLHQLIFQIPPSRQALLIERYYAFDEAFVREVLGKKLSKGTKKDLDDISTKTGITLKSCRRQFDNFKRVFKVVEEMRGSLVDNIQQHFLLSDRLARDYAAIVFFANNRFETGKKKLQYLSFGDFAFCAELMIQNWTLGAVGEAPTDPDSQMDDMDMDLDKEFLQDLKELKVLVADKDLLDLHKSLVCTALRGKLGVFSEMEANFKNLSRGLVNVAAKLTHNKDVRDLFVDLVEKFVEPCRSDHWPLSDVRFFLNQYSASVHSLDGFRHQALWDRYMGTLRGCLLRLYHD
Sequence of UniProt Q13409 (Q13409 whole entry, looked up): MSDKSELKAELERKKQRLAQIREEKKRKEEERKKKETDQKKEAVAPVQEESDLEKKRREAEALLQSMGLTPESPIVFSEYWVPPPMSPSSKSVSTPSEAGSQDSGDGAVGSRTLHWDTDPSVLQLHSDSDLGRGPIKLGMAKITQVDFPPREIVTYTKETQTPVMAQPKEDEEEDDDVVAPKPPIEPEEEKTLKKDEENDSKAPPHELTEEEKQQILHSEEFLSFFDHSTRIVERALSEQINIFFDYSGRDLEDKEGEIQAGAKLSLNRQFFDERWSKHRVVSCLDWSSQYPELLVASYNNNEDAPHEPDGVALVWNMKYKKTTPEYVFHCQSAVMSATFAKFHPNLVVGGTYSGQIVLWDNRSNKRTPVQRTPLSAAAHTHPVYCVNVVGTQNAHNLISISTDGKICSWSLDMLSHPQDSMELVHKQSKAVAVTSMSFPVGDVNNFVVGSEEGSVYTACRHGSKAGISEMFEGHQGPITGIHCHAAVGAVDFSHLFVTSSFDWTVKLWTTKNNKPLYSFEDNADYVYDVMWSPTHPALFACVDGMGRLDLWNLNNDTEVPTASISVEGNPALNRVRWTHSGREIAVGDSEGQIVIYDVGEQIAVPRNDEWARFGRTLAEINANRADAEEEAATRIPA
Sequence of UniProt Q9UPW0 (Q9UPW0 whole entry, looked up): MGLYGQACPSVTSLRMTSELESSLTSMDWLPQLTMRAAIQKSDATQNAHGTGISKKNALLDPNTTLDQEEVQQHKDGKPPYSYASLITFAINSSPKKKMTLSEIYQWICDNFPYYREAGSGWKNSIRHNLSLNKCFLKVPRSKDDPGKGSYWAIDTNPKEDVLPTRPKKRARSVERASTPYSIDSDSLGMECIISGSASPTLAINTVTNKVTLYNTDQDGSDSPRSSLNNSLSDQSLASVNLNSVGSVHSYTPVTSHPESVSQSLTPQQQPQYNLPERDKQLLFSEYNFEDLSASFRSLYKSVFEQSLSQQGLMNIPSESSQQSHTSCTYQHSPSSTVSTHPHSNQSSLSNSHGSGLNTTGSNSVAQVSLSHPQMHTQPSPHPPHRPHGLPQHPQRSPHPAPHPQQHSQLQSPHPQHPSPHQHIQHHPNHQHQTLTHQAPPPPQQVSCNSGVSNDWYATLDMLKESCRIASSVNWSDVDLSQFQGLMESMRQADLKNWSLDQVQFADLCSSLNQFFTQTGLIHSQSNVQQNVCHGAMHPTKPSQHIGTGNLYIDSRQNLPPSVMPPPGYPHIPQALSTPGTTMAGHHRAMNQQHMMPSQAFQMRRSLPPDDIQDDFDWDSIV
Sequence of UniProt O15117 (O15117 whole entry, looked up): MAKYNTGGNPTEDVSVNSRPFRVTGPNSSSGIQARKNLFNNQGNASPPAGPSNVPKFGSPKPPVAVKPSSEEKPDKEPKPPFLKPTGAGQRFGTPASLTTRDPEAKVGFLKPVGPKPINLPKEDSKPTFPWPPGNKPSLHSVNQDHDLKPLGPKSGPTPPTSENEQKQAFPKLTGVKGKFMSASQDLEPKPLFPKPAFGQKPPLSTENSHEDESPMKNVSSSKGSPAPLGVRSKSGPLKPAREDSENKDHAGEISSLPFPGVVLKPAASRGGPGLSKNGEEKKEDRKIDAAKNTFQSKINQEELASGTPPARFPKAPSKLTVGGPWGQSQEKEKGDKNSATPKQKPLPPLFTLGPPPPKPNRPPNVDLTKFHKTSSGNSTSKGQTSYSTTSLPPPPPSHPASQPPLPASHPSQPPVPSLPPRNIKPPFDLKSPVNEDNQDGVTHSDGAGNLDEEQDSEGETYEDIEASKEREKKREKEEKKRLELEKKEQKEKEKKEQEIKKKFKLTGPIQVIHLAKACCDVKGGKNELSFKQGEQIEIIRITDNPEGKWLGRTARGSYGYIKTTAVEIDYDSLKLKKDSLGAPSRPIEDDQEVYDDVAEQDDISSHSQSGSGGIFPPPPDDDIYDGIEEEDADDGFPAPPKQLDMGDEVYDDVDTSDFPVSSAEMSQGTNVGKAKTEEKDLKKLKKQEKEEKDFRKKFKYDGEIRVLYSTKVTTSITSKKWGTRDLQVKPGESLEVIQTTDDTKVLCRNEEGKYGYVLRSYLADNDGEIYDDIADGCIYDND
Sequence of UniProt Q9NR50 (Q9NR50 whole entry, looked up): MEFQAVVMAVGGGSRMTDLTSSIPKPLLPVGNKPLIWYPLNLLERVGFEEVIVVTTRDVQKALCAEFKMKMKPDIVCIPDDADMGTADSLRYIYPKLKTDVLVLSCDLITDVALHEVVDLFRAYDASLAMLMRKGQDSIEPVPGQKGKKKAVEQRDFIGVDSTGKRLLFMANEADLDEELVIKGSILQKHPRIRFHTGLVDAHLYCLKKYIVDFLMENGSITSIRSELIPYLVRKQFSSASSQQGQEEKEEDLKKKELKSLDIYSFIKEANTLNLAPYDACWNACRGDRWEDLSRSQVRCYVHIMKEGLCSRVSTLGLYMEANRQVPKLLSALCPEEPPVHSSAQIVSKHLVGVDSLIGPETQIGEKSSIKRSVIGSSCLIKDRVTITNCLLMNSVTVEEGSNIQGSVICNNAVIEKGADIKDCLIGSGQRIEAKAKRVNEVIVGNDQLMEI
Sequence of UniProt Q9UJ14 (Q9UJ14 whole entry, looked up): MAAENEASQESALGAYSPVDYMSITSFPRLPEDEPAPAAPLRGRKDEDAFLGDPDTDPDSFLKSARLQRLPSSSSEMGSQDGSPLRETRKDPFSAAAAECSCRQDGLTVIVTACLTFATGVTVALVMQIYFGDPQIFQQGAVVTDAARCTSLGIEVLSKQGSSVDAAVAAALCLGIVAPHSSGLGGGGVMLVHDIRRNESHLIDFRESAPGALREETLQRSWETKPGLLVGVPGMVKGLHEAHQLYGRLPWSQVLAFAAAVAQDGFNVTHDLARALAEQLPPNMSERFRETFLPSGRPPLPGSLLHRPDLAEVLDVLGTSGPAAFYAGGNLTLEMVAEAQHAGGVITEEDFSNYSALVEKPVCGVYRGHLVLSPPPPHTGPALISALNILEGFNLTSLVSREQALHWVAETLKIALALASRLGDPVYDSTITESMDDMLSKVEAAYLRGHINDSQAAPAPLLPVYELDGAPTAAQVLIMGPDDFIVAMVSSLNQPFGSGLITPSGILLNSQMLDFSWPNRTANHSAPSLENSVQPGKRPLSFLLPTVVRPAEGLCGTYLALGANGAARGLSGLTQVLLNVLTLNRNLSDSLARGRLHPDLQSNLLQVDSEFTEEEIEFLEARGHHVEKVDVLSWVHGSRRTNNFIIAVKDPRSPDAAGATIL
Sequence of UniProt Q13144 (Q13144 whole entry, looked up): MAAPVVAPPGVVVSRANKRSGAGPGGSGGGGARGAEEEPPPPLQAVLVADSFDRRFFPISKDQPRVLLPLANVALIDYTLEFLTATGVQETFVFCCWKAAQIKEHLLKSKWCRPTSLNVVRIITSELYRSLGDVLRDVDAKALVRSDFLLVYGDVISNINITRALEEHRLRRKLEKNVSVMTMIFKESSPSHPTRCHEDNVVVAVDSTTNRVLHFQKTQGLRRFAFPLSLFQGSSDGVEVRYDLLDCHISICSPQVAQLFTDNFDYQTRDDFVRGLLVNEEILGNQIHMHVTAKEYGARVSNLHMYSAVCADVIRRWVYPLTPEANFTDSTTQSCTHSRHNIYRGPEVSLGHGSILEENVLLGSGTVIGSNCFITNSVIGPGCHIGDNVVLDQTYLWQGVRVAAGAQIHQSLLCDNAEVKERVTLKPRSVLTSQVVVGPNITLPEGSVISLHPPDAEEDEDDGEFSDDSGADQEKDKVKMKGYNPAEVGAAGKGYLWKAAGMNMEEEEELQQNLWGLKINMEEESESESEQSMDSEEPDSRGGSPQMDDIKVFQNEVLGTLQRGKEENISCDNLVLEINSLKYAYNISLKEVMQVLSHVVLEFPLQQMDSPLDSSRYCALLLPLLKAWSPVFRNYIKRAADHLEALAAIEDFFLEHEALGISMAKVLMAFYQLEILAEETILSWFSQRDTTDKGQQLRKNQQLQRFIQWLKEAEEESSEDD
Sequence of UniProt Q9UJY4 (Q9UJY4 whole entry, looked up): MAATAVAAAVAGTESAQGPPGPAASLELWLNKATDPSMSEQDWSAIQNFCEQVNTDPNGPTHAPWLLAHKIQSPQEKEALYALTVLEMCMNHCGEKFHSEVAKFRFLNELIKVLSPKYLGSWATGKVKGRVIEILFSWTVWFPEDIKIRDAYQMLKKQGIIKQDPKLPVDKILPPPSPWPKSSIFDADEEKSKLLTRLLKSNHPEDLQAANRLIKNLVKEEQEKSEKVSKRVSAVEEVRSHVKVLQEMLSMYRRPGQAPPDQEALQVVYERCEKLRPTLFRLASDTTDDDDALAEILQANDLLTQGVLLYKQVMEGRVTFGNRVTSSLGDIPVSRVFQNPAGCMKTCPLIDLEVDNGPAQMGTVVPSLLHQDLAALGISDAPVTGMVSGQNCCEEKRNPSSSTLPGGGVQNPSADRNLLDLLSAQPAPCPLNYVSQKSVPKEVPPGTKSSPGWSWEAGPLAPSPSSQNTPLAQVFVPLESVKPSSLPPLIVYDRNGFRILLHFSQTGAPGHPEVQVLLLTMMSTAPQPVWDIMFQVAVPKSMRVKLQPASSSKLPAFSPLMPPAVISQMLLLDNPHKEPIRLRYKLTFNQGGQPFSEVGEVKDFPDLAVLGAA

log2 fold change, inactive:
FTL (UniProt P02792) -0.024
EPHX2 (UniProt P34913) -0.002
FLAD1 (UniProt Q8NFF5) -0.042
ELF2 (UniProt Q15723) 0.047
EPB41, A0A2R8Y6D0 0.407
EIF3I (UniProt Q13347) -0.03
ERCC4 (UniProt Q92889) 0.044
EIF2B4 isoform 2 (UniProt Q9UI10) 0
EP400 isoform 5 (UniProt Q96L91) -0.055
GCN1 (UniProt Q92616) -0.004
FBXO22 (UniProt Q8NEZ5) 0.017
GIGYF2 (UniProt Q6Y7W6) 0.005
GAMT (UniProt Q14353) -0.035
ERLIN2 (UniProt O94905) 0.005
EIF2B3 (UniProt Q9NR50) -0.041
GALK1 isoform 2 (UniProt P51570) 0.034
ERAL1 (UniProt O75616) 0.02
EFCAB14 (UniProt O75071) -0.131
FPGT (UniProt O14772) 0.013
FXR2 (UniProt P51116) 0.012
FAU (UniProt E9PR30) -0.044
FIBP (UniProt O43427) -0.005
EIF2B5 (UniProt Q13144) -0.016
ECI2 (UniProt O75521) 0.011
EED, A0A5F9ZI63 -0.025
DST (UniProt Q03001) 0.046
FYB1 isoform 3 (UniProt O15117) -0.029
EXTL2 (UniProt Q9UBQ6) -0.111
EXOC4 (UniProt Q96A65) -0.035
GGT7 (UniProt Q9UJ14) 0.055
DYNC1I2 isoform 5 (UniProt Q13409) 0.006
FIG4 (UniProt Q92562) 0.148
EXOC2 (UniProt Q96KP1) 0.005
FOXJ3 (UniProt Q9UPW0) 0.054
EPRS (UniProt P07814) -0.032
GALNT2 (UniProt Q10471) -0.021
GGA2 (UniProt Q9UJY4) -0.025
